Screening results deposited in PubChem by National Center for Advancing Translational Sciences (NCATS).
Hits are enriched below; roughly 10% of the tested compounds scored in any of these assays.
G9a block = blocks human histone lysine methyltransferase G9a | Q96KQ7 | G9a H3K9 monomethylation, AlphaScreen, 2 h | Potency, µM (titrated, usually from 102 µM), for the others: at the top dose activity, negative = inhibition, hits mostly inhibitors | hit rate 8.8% among 350,000 | AID 504332; also: potency is read from the fitted curve at half-maximal effect; % is scaled to controls: 0 for no effect and ±100 for the full control effect; nearly all actives have a fitted effect of over 75% in size
Target sequence (Q96KQ7 913-1193 limits assumed): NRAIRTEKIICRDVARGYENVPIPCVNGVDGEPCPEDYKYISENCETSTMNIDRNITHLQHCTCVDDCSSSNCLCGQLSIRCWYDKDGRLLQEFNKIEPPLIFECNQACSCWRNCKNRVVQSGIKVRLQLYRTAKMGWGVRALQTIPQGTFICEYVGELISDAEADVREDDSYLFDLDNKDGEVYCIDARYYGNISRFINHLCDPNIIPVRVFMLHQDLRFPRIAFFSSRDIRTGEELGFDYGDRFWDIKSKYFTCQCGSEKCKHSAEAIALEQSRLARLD
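G9a (20 nM) was preincubated 15 min with compound, then reacted 2 h at room temperature with 500 nM biotin-H3K9 peptide and 20 µM SAM. Monomethyl-H3K9 detected by AlphaScreen using anti-H3K9me1 antibody.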
Six1-Eya2 inh = Six1/Eya2 interaction inhibition. AlphaScreen GST-Six1/His-Eya2 binding, biochemical; stronger effect = lower value. activity change, % (test concentration not listed). hit rate 0.56% among 360,000. AID 651725; in the data active = activity change below about -65%; inconclusive = mostly about -30% to -63%; also: % is scaled to controls: 0 for no effect and ±100 for the full control effect
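AlphaScreen luminescence read after one hour at 37 °C in darkness. Pin-transferred compounds met GST-Six1 and His-Eya2 protein (5X stock 250 nM/500 nM) plus glutathione donor and Ni-chelate acceptor beads (5X, 50 ug/mL).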
CtBP-E1A blk = inhibitors of CtBP/E1A interaction. activity change, % (no concentration beside the values). AlphaScreen GST-E1A/His-CtBP binding, 1536-well; stronger effect = lower value. hit rate 0.49% among 340,000. AID 651724; in the data active = activity change below about -65%; inconclusive = mostly about -30% to -63%; also: % is scaled to controls: 0 for no effect and ±100 for the full control effect
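AlphaScreen with 125 nM GST-E1A and 125 nM His-CtBP (5X stocks) in Tris pH 8.0, 300 mM NaCl, BSA, Tween 20, TCEP. Compounds preincubated 2 h at 37 deg C, then glutathione donor/nickel acceptor beads added for 1 h at 37 deg C in dark.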
HP1b binding inh = inhibitors of HP1-beta chromodomain binding to methylated histone tails; P83916; AlphaScreen HP1-beta / biotin-H3K9me3 peptide binding; Potency, µM (series often up to 114 µM), inactives show at the top dose activity change, negative = inhibition, actives largely listed as inhibitors; hit rate 0.56% among 390,000; AID 540317; also: potency is read from the fitted curve at half-maximal effect; nearly all actives have a fitted effect of over 70% in size
Target sequence (P83916 whole entry, looked up): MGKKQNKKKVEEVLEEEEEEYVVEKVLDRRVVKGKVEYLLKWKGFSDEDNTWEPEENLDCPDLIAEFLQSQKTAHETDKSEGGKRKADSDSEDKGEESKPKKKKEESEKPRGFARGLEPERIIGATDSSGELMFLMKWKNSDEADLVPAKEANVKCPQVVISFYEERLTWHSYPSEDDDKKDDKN
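Compound inhibition of the preformed complex between 50 nM HP1-beta and 50 nM biotinylated H3K9me3 peptide was read by AlphaScreen. Buffer was PBS pH 7.4 with 0.01% Tween-20. Incubations ran 30 min at room temperature, with 10 ug/mL donor/acceptor beads.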
BAZ2B block = BAZ2B (human) inhibition; Q9UIF8; AlphaScreen BAZ2B-H3K14Ac peptide displacement; Potency, µM (highest dose often 114 µM), for the others: top-dose activity change, negative = inhibition, hits mostly inhibitors; hit rate 4.4% among 360,000; AID 504333; also: potency is read from the fitted curve at half-maximal effect; % is scaled to controls: 0 for no effect and ±100 for the full control effect; nearly all actives have a fitted effect of over 60% in size
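Inhibition is scored as reduced AlphaScreen emission. The BAZ2B/b-H3(5-23)K14Ac complex (50 nM each) in PBS pH 7.4, 0.01% Tween-20 meets compound (up to 110 uM) for 30 min at RT before bead addition.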
JMJD2A Tudor = JMJD2A Tudor domain (human) inhibition; Potency, µM (series often up to 114 µM), without a hit: at the highest dose activity change, negative = inhibition, usual class: inhibitors; O75164; hit rate 4.4% among 390,000; AlphaScreen JMJD2A-Tudor / H3K4me3 peptide binding; also: potency is read from the fitted curve at half-maximal effect; % is scaled to controls: 0 for no effect and ±100 for the full control effect; nearly all actives have a fitted effect of over 50% in size
An asterisk follows results filed as active; ! = not confirmed by another sample; [ ] = remark or other dose. Unless noted, calls follow the shape of the dose curve; as a rule, active = well fitted inhibition curve with a large enough effect; inconclusive = small, poorly fitted or top-dose-only effect; inactive = no such curve, though single readings can be large or run the other way.

`COc1ccc(/C=C/C(=O)NC(=S)NNC(=O)Cc2cccs2)cc1OC` gave G9a block 3.55µM*, Six1-Eya2 inh -21.8, CtBP-E1A blk inconclusive, HP1b binding inh 10.0%, BAZ2B block 5.7% and JMJD2A Tudor -9.3%.
Screening CCCOC(=O)Nc1nc2ccccc2o1 returned G9a block 50.1µM*, Six1-Eya2 inh -6.3, CtBP-E1A blk -9.3, HP1b binding inh 9.7%, BAZ2B block 79.4µM* and JMJD2A Tudor inconclusive.
`CCc1cccc(C)c1NC(=S)NCc1ccccc1` gave G9a block 32.2%[59 µM], Six1-Eya2 inh 5.6, CtBP-E1A blk -23.9, HP1b binding inh 16.2%, BAZ2B block -7.7% and JMJD2A Tudor -10.8%.
For COCCNC(=O)C1CCCN(Cc2ccccc2)CC1 (centres undefined) the results were Six1-Eya2 inh 14.3 and CtBP-E1A blk -19.1.
`COC(=O)c1ccc(C)c(NC(=O)CCc2cc(OC)c(OC)c(OC)c2)c1` gave G9a block 44.7µM*, Six1-Eya2 inh -1.3, CtBP-E1A blk -1.6, HP1b binding inh 19.1%, BAZ2B block -2.0% and JMJD2A Tudor 8.4%.
For N#C/C(=C\c1ccccc1OCc1ccc(C(=O)O)cc1)C(=O)Nc1ccc(O)cc1 the results were G9a block 50.1µM*, Six1-Eya2 inh -4.4, HP1b binding inh inconclusive, BAZ2B block -33.1% and JMJD2A Tudor -11.3%[11.4 µM].
For COCCNCCCCOc1c(Cl)cc(C)cc1Br the results were Six1-Eya2 inh 0.6, CtBP-E1A blk 0.6, HP1b binding inh -16.7%, BAZ2B block 50.1µM* and JMJD2A Tudor 3.16µM*.
O=C1[C@@H]2C(c3cccnc3)=NO[C@@H]2C(=O)N1c1ccc2ccccc2c1 was read as Six1-Eya2 inh 5.7, CtBP-E1A blk 2.6, HP1b binding inh inconclusive, BAZ2B block -9.4% and JMJD2A Tudor 79.4µM*.
Screening Cc1ccc(CCNC(=O)C2CCN(S(=O)(=O)N3CCOCC3)CC2)cc1 returned G9a block 10.0%, Six1-Eya2 inh 2.3, HP1b binding inh inconclusive, BAZ2B block -3.9% and JMJD2A Tudor 28.2µM*.
`S=C1CSc2ccccc2N1` gave G9a block inconclusive, Six1-Eya2 inh -21.4, CtBP-E1A blk -16.5, HP1b binding inh 2.5%, BAZ2B block -15.3% and JMJD2A Tudor -16.8%.
For CCc1ccccc1NC(=O)c1cc(S(=O)(=O)N2CCc3ccccc32)ccc1F the results were G9a block 2.2%[59 µM], HP1b binding inh 51.4%, BAZ2B block 8.2% and JMJD2A Tudor -1.5%.
For COc1ccc(N2C(=O)CSC2c2ccccc2[N+](=O)[O-])cc1 (centres undefined) the results were G9a block 50.1µM*, Six1-Eya2 inh -10.0, CtBP-E1A blk -12.1, HP1b binding inh 7.2%, BAZ2B block -28.4% and JMJD2A Tudor -22.8%.
Screening O=C1c2ccccc2C(=O)C1(CO)c1ccc(OC(F)F)cc1 returned G9a block -9.6%[59 µM], Six1-Eya2 inh -1.0, CtBP-E1A blk -15.9, HP1b binding inh -19.2%, BAZ2B block inconclusive and JMJD2A Tudor -35.5%.
`O=C(CSc1nc2c([nH]c3ccccc32)c(=O)n1-c1ccccc1)N1CCCCC1` gave G9a block 3.1%[59 µM], HP1b binding inh 20.3%[57 µM], BAZ2B block -9.7% and JMJD2A Tudor -17.4%.
Screening COCCNC(=O)CN(Cc1ccc2c(c1)OCO2)C(=O)CCC(=O)Nc1nccs1 returned G9a block -34.1%, Six1-Eya2 inh 0.8, CtBP-E1A blk -0.7, HP1b binding inh -7.8%, BAZ2B block 8.3% and JMJD2A Tudor 28.2µM*.
`COc1ccccc1CN1C(=O)[C@H]2Cc3c([nH]c4ccccc34)C(C)(C)N2C1=O` gave HP1b binding inh 40.2% and JMJD2A Tudor -21.8%.
`Cc1cccc(COC[C@H](Cc2ccccc2)N2CCN(C(=O)c3ccc(C(F)(F)F)cc3)CCC2=O)c1` gave Six1-Eya2 inh -4.0 and CtBP-E1A blk 5.9.
`O=C(/C=C/c1ccc2c(c1)OCO2)Nc1c(C(=O)O)[nH]c2ccccc12` gave G9a block 11.2µM*, Six1-Eya2 inh -5.0, CtBP-E1A blk 6.5, HP1b binding inh -16.4%, BAZ2B block inconclusive and JMJD2A Tudor inconclusive.
CCOC(=O)/C=C1\CN(C(C)c2ccccc2)S(=O)(=O)c2ccccc21 (centres undefined) was read as G9a block 17.8µM*, Six1-Eya2 inh 3.3, CtBP-E1A blk 3.7, HP1b binding inh 12.7%, BAZ2B block -13.4% and JMJD2A Tudor 79.4µM*.
CC(CC(=O)Nc1ccc(F)cc1)S(=O)(=O)c1cc2c3c(c1)CCN3C(=O)CC2 (centres undefined) was read as G9a block 7.6%[59 µM], HP1b binding inh 0.4%, BAZ2B block 0.5% and JMJD2A Tudor -7.1%.
Screening Cc1c(Cl)cnc(NC(=O)COC(=O)c2cc3c(s2)CCC(C)C3)c1Cl (centres undefined) returned G9a block 35.5µM*, Six1-Eya2 inh -0.7, HP1b binding inh 10.5%, BAZ2B block 3.2% and JMJD2A Tudor -18.3%.
O=S(=O)(NCCCc1ccccc1)c1cccc2nsnc12 was read as G9a block 7.4%, Six1-Eya2 inh 12.3, CtBP-E1A blk 0.0, HP1b binding inh 12.9%, BAZ2B block -4.2% and JMJD2A Tudor -26.0%.
For O=C1c2ccccc2C(=O)C1(CO)c1ccccc1 the results were G9a block 44.7µM*, Six1-Eya2 inh -0.5, CtBP-E1A blk -0.1, HP1b binding inh -0.7%, BAZ2B block -21.4% and JMJD2A Tudor -24.2%.
Screening Cc1sc(N)nc1-c1c(C)n(C)c2ccccc12 returned G9a block 44.7µM*, Six1-Eya2 inh -10.6, CtBP-E1A blk -8.2, HP1b binding inh 2.0%, BAZ2B block inconclusive and JMJD2A Tudor -31.0%.
Screening CCCn1c(=O)c2ccccc2n2c(SCC(=O)NCc3cccs3)nnc12 returned G9a block inconclusive, Six1-Eya2 inh -1.8, CtBP-E1A blk -6.4, HP1b binding inh 1.7%, BAZ2B block -1.0% and JMJD2A Tudor 25.1µM*.
CCn1nnc2cc(C(=O)Nc3cccc(Cl)c3)ccc21 was read as G9a block 0.7%[59 µM], HP1b binding inh 15.9%, BAZ2B block 3.4% and JMJD2A Tudor -14.0%.
